According to PubChem BioAssay (EPA / NIEHS):
Values joined by “and” are separate entries in the source; they are usually repeats but may differ in a detail not shown here. Equal entries are not always repeated. Inconclusive results are not listed. Active and inactive are the calls of the source. Rule for the calls, unless noted: active = hit-call score of the fitted dose curve at least 0.9, where 1 is the maximum; inactive = score below 0.9.

Key:
[1] = molecular target: Nucleoli Translocation, AR (gene 367) (UniProt P10275); assay: UPITT_HCI_U2OS_AR_TIF2_Nucleoli_Antagonist: University of Pittsburgh U2OS Androgen Receptor-Transcriptional Intermediary Factor 2 (AR-TIF2) Antagonism High Content Imaging Assay for Nucleoli Translocation (AID 2283997; active = hit-call score of the fitted dose curve at least 0.9, where 1 is the maximum)
Method in brief: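 Measured quantity was AR-RFP fluorescence localized to nucleoli in engineered U2OS cells also bearing TIF2-GFP, acquired on automated high-content imagers. Primary testing used 20 uM compound; actives were confirmed in triplicate wells.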

[2] = molecular target: Nucleoli Translocation, AR (gene 367) (UniProt P10275); assay: UPITT_HCI_U2OS_AR_TIF2_Nucleoli_Agonist: University of Pittsburgh U2OS Androgen Receptor-Transcriptional Intermediary Factor 2 (AR-TIF2) Agonism High Content Imaging Assay for Nucleoli Translocation (AID 2283998; active = hit-call score of the fitted dose curve at least 0.9, where 1 is the maximum)
Method in brief: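 Red-tagged human androgen receptor co-expressed with GFP-tagged TIF2 serves as the binding reporter. Primary testing used 20 uM final (0.2% DMSO); follow-up dose response covered 0.195 to 50 uM final (0.5% DMSO).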

[3] = molecular target: Ratio of Nucleoli Translocation and Cytoplasm, AR (gene 367) (UniProt P10275); assay: UPITT_HCI_U2OS_AR_TIF2_Nucleoli_Cytoplasm_Ratio_Agonist: University of Pittsburgh U2OS Androgen Receptor-Transcriptional Intermediary Factor 2 (AR-TIF2) Agonism High Content Imaging Assay for Ratio of Nucleoli Translocation and Cytoplasm (AID 2284000; active = hit-call score of the fitted dose curve at least 0.9, where 1 is the maximum;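 note: hits raise the red nucleolar to cytoplasm ratio above vehicle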)
Method in brief: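 Read-out first: nucleolar-to-cytoplasm ratio of red (AR-RFP) signal, quantified by high-content imaging in U2OS cells co-expressing TIF2-GFP. Activity is scored as signal increase over DMSO. Single-point screening used 20 uM final (0.2% DMSO).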

[4] = CCTE_Shafer_MEA_acute_spike_number: CCTE's Neural Acute Assay for Total Number of Spikes, Shafer Lab (AID 2284008);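 for AC50: curve fitted for decrease in spike count so AC50 reflects inhibitors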
Method in brief: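 Cortical neurons from rat, matured to DIV 13 or 15 on microelectrode arrays, are recorded at 37 C before and during 40-min exposure to 0.03-40 uM compound. Wells need >/= 10 active electrodes.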

[5] = CCTE_Shafer_MEA_acute_firing_rate_mean: CCTE's Neural Acute Assay for Mean Firing Rate, Shafer Lab (AID 2284009);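 note: analyzed for loss of signal so actives lower firing rate relative to DMSO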
Method in brief: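 Percent change in well-mean firing rate was derived from extracellular spikes detected at 8x rms noise (300-5000 Hz band-pass) before and after a 40-min compound exposure. Cultures were primary rat cortical neurons, tested at 0.03-40 uM.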

[6] = CCTE_Harrill_HTTr_Viability_MCF7: CCTE's 6-hour Cell Viability Assessment for the High-Throughput Transcriptomics (HTTr) Platform, in MCF-7 cells cultured in DMEM + 10% fetal bovine serum, Harrill Lab (AID 2284010)
Method in brief: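 Viability measured through PI dye exclusion by high-content imaging at 6 h post-dosing.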

[7] = CCTE_Harrill_HTTr_Apoptosis_MCF7: CCTE's 6-hour Apoptosis Assessment for the High-Throughput Transcriptomics (HTTr) Platform, in MCF-7 cells cultured in DMEM + 10% fetal bovine serum, Harrill Lab (AID 2284011)
Method in brief: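 Cells are dosed with test chemicals at eight concentrations and imaged 6 hours later for caspase-3/7 activity using a green fluorogenic detection reagent. Activity is fitted in both directions against DMSO controls.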

[8] = CCTE_Shafer_MEA_acute_burst_duration_mean: CCTE's Neural Acute Assay for Mean Burst Duration, Shafer Lab (AID 2284014);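 note: hits are decreases in mean burst duration relative to DMSO controls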
Method in brief: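 Read-out is the per-well percent change in mean burst duration (first to last spike within a single-electrode burst) between 40-min recordings before and after compound. Cultures were primary rat cortical neurons on MEAs, dosed at 0.03-40 uM on DIV 13 or 15.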

[9] = CCTE_Shafer_MEA_acute_per_burst_spike_number_mean: CCTE's Neural Acute Assay for Average Number of Spikes Per Burst, Shafer Lab (AID 2284015);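 note: hits are decreases in mean spikes per burst versus baseline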
Method in brief: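 Read-out: percent change in mean spikes per burst, each well's post-exposure 40-min recording versus its own 40-min baseline. Rat cortical cultures, DIV 13 or 15, compounds 0.03-40 uM; DMSO is negative control, loss-of-signal fitting.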

[10] = CCTE_Shafer_MEA_acute_interburst_interval_mean: CCTE's Neural Acute Assay for Mean Interburst Interval, Shafer Lab (AID 2284016);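 note: percent change of mean interburst interval versus each well's own pre-dose baseline; curves fitted for decrease in interburst interval relative to DMSO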
Method in brief: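 Rat cortical cultures, DIV 13/15; 20 min equilibration, 40 min baseline, compound 0.03-40 uM, 40 min re-recording, 37 C. Spikes detected at 8x rms noise (300-5000 Hz band-pass). Endpoint: % change in interburst interval, fitted in loss direction vs DMSO.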

[11] = CCTE_Harrill_HTTr_CellCount_MCF7: CCTE's Cell Proliferation Assessment for the High-Throughput Transcriptomics (HTTr) Platform, Harrill Lab (AID 2284012; active = hit-call score of the fitted dose curve at least 0.9, where 1 is the maximum;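 note: count of Hoechst-stained nuclei per well by high-content imaging in MCF-7 cells; cells exposed to compound for six hours; intended direction is loss of nuclei count meaning fewer cells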)
Method in brief: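 Nuclei counting (Hoechst, high content imaging) in MCF-7 after a 6 h treatment at eight concentrations. Activity fitted bidirectionally, DMSO as negative control.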

[12] = CCTE_Simmons_MITO_basal_resp_rate: CCTE's HepG2 Seahorse XF Respirometric Screening Assay at Basal Respiratory State, Simmons Lab (AID 2284001); conditions: actives raise or lower the signal
Method in brief: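 HepG2 respirometry; 7-pt titration 125 nM–100 uM final; kinetic OCR at 6 min intervals for 72 min; n=3 biological, technical singles; DMSO baseline, gain or loss fit; fenpyroximate (decrease) and 2,4-DNP (increase) controls.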

[13] = CCTE_Simmons_MITO_max_resp_rate: CCTE's HepG2 Seahorse XF Respirometric Screening Assay at Maximal Respiratory State [uncoupled], Simmons Lab (AID 2284002); conditions: actives raise or lower the signal
Method in brief: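 Maximal respiration in HepG2 cells is recorded as OCR by Seahorse XF following FCCP injection. Compounds span 125 nM–100 uM final; activity is called in either direction against DMSO.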

[14] = CCTE_Simmons_MITO_inhib_resp_rate: CCTE's HepG2 Seahorse XF Respirometric Screening Assay at Inhibited Respiratory State [full ETC block], Simmons Lab (AID 2284006); conditions: actives raise or lower the signal
Method in brief: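 Inhibited respiration was taken as HepG2 oxygen consumption after rotenone/antimycin A, which followed test-compound and FCCP injections. Chemicals were tested at seven final concentrations from 125 nM to 100 uM. Activity was fitted bidirectionally relative to DMSO.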

[15] = CCTE_Simmons_MITO_viability: CellTiter-Glo Viability Assessment for CCTE's HepG2 Seahorse XF Respirometric Screening Assay [post-hoc], Simmons Lab (AID 2284007; active = hit-call score of the fitted dose curve at least 0.9, where 1 is the maximum)
Method in brief: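 HepG2 cells; test chemical 7 conc. (125 nM–100 uM final) × 90 min; then luminescent ATP detection. DMSO vehicle. Positive control dichlone, 8 conc. from 10 nM to 100 uM final. Loss-of-signal endpoint.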

DIO1 (gene 1733) = assay: CCTE_GLTED_hDIO1: CCTE's human Deiodinase 1 (DIO1) Inhibition Assay, Great Lakes Toxicology and Ecology Division (GLTED) Lab (AID 2283987; active = hit-call score of the fitted dose curve at least 0.9, where 1 is the maximum;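 note: isolated human DIO1 enzyme in a cell-free setup rather than cells; enzyme activity read as free iodide liberated from substrate via Sandell-Kolthoff colorimetry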)
Method in brief: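 Cell-free hDIO1 assay, triplicate plates. Absorbance of the Sandell-Kolthoff reaction reports enzyme-liberated iodide; iodinated chemicals or nitrite, iron and thiocyanate may interfere.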

Measured: AC50

Ratio of Nucleoli Translocation and Cytoplasm, AR (gene 367), sequence (P10275 whole entry, looked up): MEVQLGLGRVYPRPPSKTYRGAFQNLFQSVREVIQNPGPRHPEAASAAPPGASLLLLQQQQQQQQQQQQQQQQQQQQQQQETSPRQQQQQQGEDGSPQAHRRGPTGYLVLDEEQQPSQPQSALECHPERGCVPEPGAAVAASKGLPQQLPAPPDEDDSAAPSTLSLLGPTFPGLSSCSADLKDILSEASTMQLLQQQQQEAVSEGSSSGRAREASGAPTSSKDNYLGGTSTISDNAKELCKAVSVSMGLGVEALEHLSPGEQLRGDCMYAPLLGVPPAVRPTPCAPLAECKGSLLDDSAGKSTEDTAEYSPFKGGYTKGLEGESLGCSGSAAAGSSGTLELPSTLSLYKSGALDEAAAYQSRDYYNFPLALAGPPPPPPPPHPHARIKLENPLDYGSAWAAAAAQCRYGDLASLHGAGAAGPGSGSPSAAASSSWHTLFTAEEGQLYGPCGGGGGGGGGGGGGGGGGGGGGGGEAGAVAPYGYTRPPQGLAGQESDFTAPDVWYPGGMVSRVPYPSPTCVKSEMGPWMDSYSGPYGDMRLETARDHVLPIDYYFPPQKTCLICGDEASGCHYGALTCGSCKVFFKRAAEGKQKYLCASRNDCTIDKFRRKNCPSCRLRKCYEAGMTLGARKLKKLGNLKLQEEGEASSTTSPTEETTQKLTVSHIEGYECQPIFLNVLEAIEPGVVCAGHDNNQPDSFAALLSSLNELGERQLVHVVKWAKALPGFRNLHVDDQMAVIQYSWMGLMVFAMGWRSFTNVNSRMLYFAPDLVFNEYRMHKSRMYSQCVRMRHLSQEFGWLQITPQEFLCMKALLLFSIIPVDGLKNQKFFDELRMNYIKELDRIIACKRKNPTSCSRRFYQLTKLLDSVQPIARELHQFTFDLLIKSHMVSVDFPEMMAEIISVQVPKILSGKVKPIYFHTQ
Nucleoli Translocation, AR (gene 367), sequence (P10275 whole entry, looked up): as above

CSC(=O)c1cccc2nnsc12
active: [1] 50 µM
inactive: [2] | [3] | [4] | [5] | [6] | [7] | [8] | [9] | [10]

CC(=O)S[C@@H]1CC2=CC(=O)CC[C@]2(C)[C@H]2CC[C@@]3(C)[C@@H](CC[C@@]34CCC(=O)O4)[C@H]12
inactive: [1] | [6] | [7] | [11]

CCOC(=O)NCCOc1ccc(Oc2ccccc2)cc1
active: [12] 21.5 µM | [13] 19.8 µM
inactive: [14] | [15] | [6] | [7]

S=C(S)NCCNC(=S)S.[Mn+2].[S-]C([S-])=NCCN=C([S-])[S-].[Zn+2]
inactive: [6] | [7] | [11]
active: DIO1 (gene 1733) 29.5 µM and 50 µM

O=C(c1ccccc1)C1CCCCC1
inactive: [1] | [2] | [3] | [4] | [5] | [8] | [9] | [10]

CCOC(=O)C(C)Oc1ccc(Oc2nc3ccc(Cl)cc3o2)cc1 (stereo not drawn)
inactive: [1] | [6] | [7]

c1ccc2[nH]c(-c3cscn3)nc2c1
inactive: [1] | [3] | [6] | [7] | [11]

CCCCOC(=O)C(C)Oc1ccc(Oc2ccc(C(F)(F)F)cn2)cc1 (stereo not drawn)
inactive: [12] | [13] | [14] | [15] | [6] | [7]

CCCCOCCOCCOCc1cc2c(cc1CCC)OCO2
inactive: [1] | [3] | [6] | [7]

CCOC(=O)COc1cc(-n2ncc(C(F)(F)F)c(C)c2=O)c(F)cc1Cl
inactive: [2] | [3] | [6] | [7] | [11]

CCCCCCC(C)OC(=O)COc1nc(F)c(Cl)c(N)c1Cl (stereo not drawn)
inactive: [6] | [7]

CCOC(=O)c1ccc(O)cc1
inactive: [6] | [7] | [11]

Oc1ccc(C(c2ccc(O)cc2)C(Cl)(Cl)Cl)cc1
inactive: [14] | [6] | [7] | [11] | [8] | [9]
active: [12] 18.8 µM | [13] 21.7 µM | [4] 4.04 µM | [5] 4.04 µM | [10] 7.4 µM

CCCN(CCC)c1c([N+](=O)[O-])cc(C(F)(F)F)c(N)c1[N+](=O)[O-]
active: [6] 68.1 µM
inactive: [4] | [5] | [7] | [11] | [8] | [9] | [10]

OB(O)O
inactive: [4] | [5] | [6] | [7] | [11] | [8] | [9] | [10]

C#C[C@]1(O)CC[C@H]2[C@@H]3CCC4=CC(=O)CC[C@@H]4[C@H]3CC[C@@]21CC
inactive: [6] | [7] | [11]

CC(C)(C)[C@@H](O)[C@@H](Cc1ccc(Cl)cc1)n1cncn1
active: [8] 25.1 µM
inactive: [4] | [5] | [6] | [7] | [11] | [9] | [10]

CCNc1nc(N)nc(Cl)n1
inactive: [4] | [5] | [6] | [7] | [8] | [9] | [10]

CCOC(=O)C(C)Oc1ccc(Oc2cnc3cc(Cl)ccc3n2)cc1 (stereo not drawn)
inactive: [6] | [7]

CCC(O)=C1C(=O)CC(C(=O)O)CC1=O (stereo not drawn)
inactive: [6] | [7]

CCC(C)OC(=O)N1CCCCC1CCO (stereo not drawn)
inactive: [6] | [7]

CC(=O)[C@H]1CC[C@H]2[C@@H]3CCC4=CC(=O)CC[C@]4(C)[C@H]3CC[C@]12C
inactive: [14] | [15] | [6] | [7] | [11]
active: [12] 10.1 µM | [13] 13.4 µM

CCN(CC)C(=O)c1cccc(C)c1
inactive: [6] | [7] | [11]

CCCCC(CC)COC(=O)c1ccccc1C(=O)O (stereo not drawn)
active: [12] 3.97 µM
inactive: [13] | [14] | [15] | [6] | [7]

COC(=O)c1ccc(I)cc1S(=O)(=O)NC(=O)Nc1nc(C)nc(OC)n1
inactive: [6] | [7]

COCCO
inactive: [6] | [7]

COC(=O)c1ccccc1C(=O)O
inactive: [4] | [5] | [6] | [7] | [11] | [8] | [9] | [10]

CCCCOC(=O)[C@@H](C)Oc1ccc(Oc2ccc(C(F)(F)F)cn2)cc1
inactive: [12] | [13] | [14] | [15] | [6] | [7] | [11]

C#CCOC(=O)[C@@H](C)Oc1ccc(Oc2ncc(Cl)cc2F)cc1
inactive: [4] | [5] | [6] | [7] | [8] | [9] | [10]

c1ccc(Nc2ccccc2)cc1
inactive: [6] | [7]

O=C(Nc1ccc([N+](=O)[O-])cc1Cl)c1cc(Cl)ccc1O
inactive: [6] | [7]
active: [12] 1.57 µM | [13] 0.928 µM | [14] 1.36 µM | [4] 0.115 µM | [5] 0.114 µM | [8] 0.621 µM | [9] 0.292 µM | [10] 0.183 µM

C[C@]12C[C@H](O)[C@H]3[C@@H](CCC4=CC(=O)CC[C@@]43C)[C@@H]1CC[C@@H]2C(=O)CO
active: [12] 42 µM
inactive: [13] | [15] | [6] | [7] | [11]

CCN(Cc1c(F)cccc1Cl)c1c([N+](=O)[O-])cc(C(F)(F)F)cc1[N+](=O)[O-]
inactive: [6] | [7]

CCCCCOC(=O)COc1cc(N2C(=O)C3=C(CCCC3)C2=O)c(F)cc1Cl
inactive: [6] | [7] | [11]

COc1c(Cl)ccc(Cl)c1C(=O)O
inactive: [6] | [7]

CCCOC(=O)NCCCN(C)C
inactive: [6] | [7]

O=C(O)c1ccccc1
inactive: [4] | [5] | [6] | [7] | [11] | [8] | [9] | [10]
